# Test results: PubChem BioAssay AID504861 (Broad Institute, 2011)
# In all, about 1,200 compounds went through this assay and about 290 (24%) were called active. Roughly 3% stayed inconclusive and do not appear here.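 The calls were made as follows: active = compounds lowering cell viability signal with fitted half-maximal concentration at most ten times their highest tested concentration; inconclusive = flat fit with 30 to 70% signal loss, or poor fit; inactive = the rest.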 The list is a sample of the results. Entries with a potency or affinity are not part of this list.
# Experiment: HEK293T cell viability reduction, dose response, cytotoxicity control for LMP1 NF-kB inhibitor project, CellTiter-Glo luminescence, cherry-picks (AID 504861)
# Details: CellTiter-Glo ATP luminescence, 48 h; series mostly up to 26 µM
row,Structure (SMILES),outcome
1,COc1ccc(CCC(=O)Nc2ccc(C)c([N+](=O)[O-])c2)cc1,inactive
2,CN(C)S(=O)(=O)c1cccc(NC(=O)c2n[nH]c(=O)c3ccccc23)c1,inactive
3,CCc1ccc(-c2nnn(CCC(=O)OC)n2)cc1,inactive
4,Oc1cccc(/C=N/NC(=S)NCCN2CCOCC2)c1O,inactive
5,Cc1ccc(C(=O)Nc2cccc(C(=O)N/N=C/c3ccccc3F)c2)cc1,inactive
6,COc1ccccc1C1(CC(=O)O)CCOC(C)(C)C1 (stereo not given),inactive
7,CCCN1C(=O)C2(SC(NC(C)=O)=NN2C(C)=O)c2cc(C)cc(C)c21 (stereo not given),inactive
8,COc1ccc(OC)c2c1sc(=NC(=O)c1ccco1)n2C,inactive
9,Cc1ccc(NC(=S)Nc2cccc(S(=O)(=O)Nc3c(C)n(C)n(-c4ccccc4)c3=O)c2)cc1,inactive
10,Cc1ccc(C)c(S(=O)(=O)N2CCN(C(=O)c3ccc(C)s3)CC2)c1,inactive
11,O=C(Cn1ccc(C(F)(F)F)n1)Nc1cccc(S(=O)(=O)N2CCCCC2)c1,inactive
12,Cc1ccc(S(=O)(=O)N[C@H](C(=O)N2CCC(C(=O)N[C@@H](CC(=O)O)C(=O)O)CC2)C(C)C)cc1,inactive
13,C=CCn1c(C)c(C(C)=O)c(N2CCN(C(c3ccccc3)c3ccccc3)CC2)nc1=S,inactive
14,COc1ccccc1OCc1ccc(C(=O)c2ccccc2)cc1,inactive
15,COC(=O)c1ccc(COc2ccccc2/C=C/C(=O)c2ccc(OCC(=O)O)cc2)cc1,inactive
16,COc1cccc(C(=O)N2CCN(c3nc4cc(C)cc(C)c4cc3C#N)CC2)c1,inactive
17,Cc1ccc(N2CCN(C3=NC(=O)/C(=C\c4cn[nH]c4-c4ccccc4)S3)CC2)cc1,inactive
18,Cc1cnc(NC(=O)c2ccc(OCC3CCCO3)cc2)s1 (stereo not given),inactive
19,O=C(CSc1nnc(NC(=O)c2ccc3c(c2)OCO3)s1)NCc1ccco1,inactive
20,COc1ccc(C(=O)N(CN2CCCC2=O)c2cc(C)on2)cc1OC,inactive
21,COc1ccc(/C=C\C(=O)NCc2ccc3c(c2)cc(C)n3C)cc1OC,inactive
22,O=C(C[n+]1ccccc1)N/N=C/c1ccc(O)cc1,inactive
23,CCCCNC(=S)Nc1ccc([N+](=O)[O-])cc1,inactive
24,O=C(CCN1CCC(c2ccccc2)C1)c1ccc2c(c1)OCCO2 (stereo not given),inactive
25,CC(=O)Nc1ccc(OCCCNC(=O)c2c(-c3ccccc3)noc2C)cc1,inactive

row,Structure (SMILES),outcome
1,CC(C)c1ccc(OCc2cccc(C(=O)N/N=C/c3cccnc3)c2)cc1,inactive
2,O=C(CCc1ccccc1Cl)N1CCN(S(=O)(=O)c2ccccc2)CC1,inactive
3,O=C(O)c1ccc(N/N=C/c2cc3cc4c(cc3nc2Cl)OCCO4)cc1,inactive
4,O=C(Cc1cccc2ccccc12)Nc1ccc(-c2cc3ccccc3oc2=O)cc1,inactive
5,NC(=O)N/N=C/c1ccc(N2CCOCC2)s1,inactive
6,CC1(C)CC(NS(=O)(=O)c2ccc(F)cc2)CC(C)(C)N1,inactive
7,O=[N+]([O-])c1ccc(N2CCN(Cc3cccc([N+](=O)[O-])c3)CC2)cc1,inactive
8,O=c1[nH]c(=O)n([C@H]2C[C@H](O)[C@@H](CO)O2)cc1F,inactive
9,c1ccc(-c2nnc(-c3ccccn3)s2)nc1,inactive
10,Cc1c(NC(=O)c2cccc(NC(=O)COc3ccccc3C#N)c2)c(=O)n(-c2ccccc2)n1C,inactive
11,Cc1ccc(C(=O)Nc2cccc(C(=O)O)c2)cc1S(=O)(=O)N1CCCCC1,inactive
12,COc1ccc(C=NNc2nc3ccccc3s2)cc1,inactive
13,Cc1cccc(C)c1Nc1nc2ccccc2o1,inactive
14,Cc1nc(Nc2nc3ccccc3o2)nc2c1CCC2,inactive
15,CC1CCCN(C(=O)COC(=O)c2n[nH]c3ccccc23)C1 (stereo not given),inactive
16,COc1c(S(=O)(=O)N2CCN(c3ccc(F)cc3)CC2)ccc(Cl)c1Cl,inactive
17,CC(=O)c1ccc(-c2nc3c4ccccc4ccn3c2C(C)=O)o1,inactive
18,Cc1nn(-c2ccccc2)c(Cl)c1C1C(C#N)=C(N)Oc2n[nH]c(C)c21 (stereo not given),inactive
19,CCCCN(c1ccccc1)c1ncnc(N)c1[N+](=O)[O-],inactive
20,CN1CCN(CCOc2ccc(Cc3ccccc3)cc2)CC1,inactive
21,OC(CCCN1CCCCC1)(c1ccccc1)c1ccccc1,inactive
22,COc1ccc(/C=C/C(=O)OCC(=O)NCc2ccco2)cc1OC,inactive
23,NNC(=O)c1cccc(COc2ccc3c(c2)CCC3)c1,inactive
24,O=c1c([N+](=O)[O-])cn(Cc2ccccc2)c(=O)n1Cc1ccccc1,inactive
25,O=C1CSC(=S)N1Cc1ccccc1,inactive

row,Structure (SMILES),outcome
1,CCOC(=O)C1=C(O)/C(=C/c2ccc(CNC(=O)C(=O)Nc3ccc(C)cc3)o2)N=C1C,inactive
2,O=C1CN(C(=O)c2ccc(F)c(S(=O)(=O)N3CCOCC3)c2)c2ccccc2N1,inactive
3,COC(=O)[C@H](C)[C@H]1C[C@]1(C)[C@H](NC(=O)OCc1ccccc1)c1ccccc1,inactive
4,Clc1ccccc1C1=Nn2c(nnc2-c2ccncc2)SC1,inactive
5,Cc1cc(N/N=C\c2ccc(Br)cc2)nc(-n2nc(C)cc2C)n1,inactive
6,COc1ccc(S(=O)(=O)N2CCN(C(=S)NCC3CCCO3)CC2)cc1OC (stereo not given),inactive
7,Oc1c(N=NC(=S)Nc2ccccc2F)c2ccccc2n1Cc1ccccc1Cl,inactive
8,COc1ccc(C2=NN(C(=O)CSC3=NN4CCCC(=O)N=C4S3)C(c3cccc(OC)c3OC)C2)cc1 (stereo not given),inactive
9,O=C(NC1=NCCS1)c1cc2ccccc2o1,inactive
10,O=C(O)[C@@H]1[C@H]2C[C@H]3c4[nH]c5ccccc5c4CCN3C[C@@H]2CC[C@@H]1O,inactive
11,Cc1ccnc(NC(=O)c2ccc(C(=O)c3ccccc3)cc2)c1,inactive
12,Cc1ccnc(NC(=O)c2ccc(OCC3CCCO3)cc2)c1 (stereo not given),inactive
13,COc1ccc(C(c2c(C)n(C)n(-c3ccccc3)c2=O)c2c(C)n(C)n(-c3ccccc3)c2=O)c(OC)c1OC,inactive
14,CCCNC(=O)N1CCN(S(=O)(=O)c2ccc(C)c(C)c2)CC1,inactive
15,O=C(CCC(=O)NNC(=O)Nc1cccc(Cl)c1)NCc1ccccc1,inactive
16,Cc1cc(NCCCn2ccnc2)n2ncc(-c3ccccc3)c2n1,inactive
17,O=C(Nc1cnc2ccccn2c1=O)c1ccc(Cl)cc1Cl,inactive
18,O=C1c2cccc3c(O)ccc(c23)C(=O)N1c1ccc(Cl)cc1,inactive
19,CC(=O)c1ccc(-n2nnnc2SCC(=O)N2CCc3ccccc3C2)cc1,inactive
20,COc1cc(N)c(Cl)cc1C(=O)NC1CCN(Cc2ccccc2)CC1,inactive
21,CCOc1ccc(NC(=O)c2cnsn2)cc1,inactive
22,COc1ccc(-n2c(C)c(C(C)=O)c3cc(O)ccc32)cc1,inactive
23,Clc1ccc(-n2nnnc2Sc2ncnc3sccc23)cc1,inactive
24,COc1cc2nc(NC(=O)c3ccco3)sc(=O)c2cc1OC,inactive
25,O=C(Nc1ccc(Cl)cc1)c1ccco1,inactive

row,Structure (SMILES),outcome
1,COc1cccc(/C=C2\SC(=S)N(CCC(=O)NCCc3ccc(O)cc3)C2=O)c1,inactive
2,COc1ccc(NC(=O)Cn2nnc(C(=O)NCc3ccccc3)c2N)c(OC)c1,inactive
3,CNC(=O)C1=NCCCc2cc(OC)c(OC)cc21,inactive
4,CCc1ccc(/C=C2\SC(=S)N(CCCC(=O)Nc3ccccn3)C2=O)cc1,inactive
5,COc1ccc(OC)c2[nH]c(=O)c(CCNC(=O)c3ccc(S(=O)(=O)N(C)C)cc3)cc12,inactive
6,O=C(NOCc1ccccc1)c1ccc(Cl)cc1Cl,inactive
7,CCOC(=O)c1nc(NCc2ccccc2F)c2ccccc2n1,inactive
8,C/C(=N\NS(=O)(=O)c1ccc([N+](=O)[O-])cc1)c1cccs1,inactive
9,CC1Cc2ccccc2N1c1ncnc(N)c1[N+](=O)[O-] (stereo not given),inactive
10,O=C(/C=C/Nc1ccc(F)cc1Br)c1ccccc1,inactive
11,COc1ccc(C(=O)Nc2nnc(SCC(=O)NC3CC3)s2)cc1,inactive
12,O=C(COc1ccc2ccccc2c1)NCCNC(=O)COc1ccc2ccccc2c1,inactive
13,Cc1ccc(C(=O)CSc2nnnn2C(C)C)c(C)c1,inactive
14,O=C(Nc1nnc(-c2cccs2)o1)c1cccc(C(F)(F)F)c1,inactive
15,COc1ccc(OCc2cccc(C(=O)Nn3cc([N+](=O)[O-])cn3)c2)cc1,inactive
16,COc1ccc(C(=O)Nc2cccc(C(=O)N/N=C/c3ccc(OC)cc3OC)c2)cc1,inactive
17,Cc1ccc(C(=O)N2CCN(c3ccc(NC(=O)CSc4ccc(Cl)cc4)cc3)CC2)cc1,inactive
18,Cc1nnc(SCc2cnc(-c3ccc(C(C)C)cc3)s2)n1C,inactive
19,Cc1cc(NC(=O)CSc2ccnc(=O)[nH]2)no1,inactive
20,O=C1OCCC1Sc1nnc(-c2ccc(Cl)cc2Cl)o1 (stereo not given),inactive
21,O=c1[nH]c(Nc2nc3ccccc3o2)nc2c1CCCC2,inactive
22,O=C(CC(c1ccc(F)cc1)c1ccco1)N1CCOCC1 (stereo not given),inactive
23,O=C(Nc1ccc(CN2CCOCC2)cc1)c1cc2ccccn2n1,inactive
24,Clc1ccc(-c2ccnc(Oc3ccc4ccccc4c3)n2)cc1,inactive
25,CC(C)(C)c1cc(C(=O)NNC(=O)Nc2cccc(Cl)c2)n(Cc2ccccc2)n1,inactive
